# From PubChem BioAssay (NCATS)
# Unmarked numbers belong to inactive results. Records with an inconclusive call do not appear. Where a call stands in place of a potency, no number is given. Activity calls are given as the source filed them. Unless noted, calls come from the whole dose curve; as a rule, active = well fitted curve in the direction sought with a large enough effect; inconclusive = small, poorly fitted or top-dose-only effect, or another doubt; inactive = no such curve, though single readings can be large; an effect the other way counts as inactive or inconclusive.
# Legend:
# [1] = qHTS for Inhibitors of Plasmodium falciparum (DD2) proliferation (AID 504314);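 note: parasite DNA measured by SYBR Green fluorescence after red cell lysis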
# How it was run: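 Fluorescence read-out (ex 485/em 535 nm) of SYBR Green-stained parasite DNA quantifies intraerythrocytic growth. Cultures at 0.3% parasitemia and 2.5% hematocrit were treated for 72 h; data normalized to DMSO and 0.29 uM artemisinin wells.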
# [2] = qHTS for Inhibitors of Plasmodium falciparum (CP250) proliferation (AID 504320)
# How it was run: (§1)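 Erythrocytes infected with P. falciparum line (0.3% parasitemia, 2.5% hematocrit final) incubated with compounds 72 h at 37 °C, 5% CO2; SYBR Green lysis buffer added, fluorescence read next day. Normalized to 0.29 uM artemisinin and DMSO.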
# [3] = biological target: Atrial natriuretic peptide receptor 1 (Homo sapiens) (UniProt P16066); assay: Natriuretic polypeptide receptor (hNpr1) antagonism - Pilot CMLD screen (AID 1347052; calls by dose curve;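 note: HEK293 cells with hNpr1 stimulated by hNppA peptide at 0.1 nM; cGMP level read as GloSensor luciferase luminescence after agonist stimulation; series mostly up to about 9.2 µM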)
# Atrial natriuretic peptide receptor 1 (Homo sapiens), sequence (P16066 whole entry, looked up): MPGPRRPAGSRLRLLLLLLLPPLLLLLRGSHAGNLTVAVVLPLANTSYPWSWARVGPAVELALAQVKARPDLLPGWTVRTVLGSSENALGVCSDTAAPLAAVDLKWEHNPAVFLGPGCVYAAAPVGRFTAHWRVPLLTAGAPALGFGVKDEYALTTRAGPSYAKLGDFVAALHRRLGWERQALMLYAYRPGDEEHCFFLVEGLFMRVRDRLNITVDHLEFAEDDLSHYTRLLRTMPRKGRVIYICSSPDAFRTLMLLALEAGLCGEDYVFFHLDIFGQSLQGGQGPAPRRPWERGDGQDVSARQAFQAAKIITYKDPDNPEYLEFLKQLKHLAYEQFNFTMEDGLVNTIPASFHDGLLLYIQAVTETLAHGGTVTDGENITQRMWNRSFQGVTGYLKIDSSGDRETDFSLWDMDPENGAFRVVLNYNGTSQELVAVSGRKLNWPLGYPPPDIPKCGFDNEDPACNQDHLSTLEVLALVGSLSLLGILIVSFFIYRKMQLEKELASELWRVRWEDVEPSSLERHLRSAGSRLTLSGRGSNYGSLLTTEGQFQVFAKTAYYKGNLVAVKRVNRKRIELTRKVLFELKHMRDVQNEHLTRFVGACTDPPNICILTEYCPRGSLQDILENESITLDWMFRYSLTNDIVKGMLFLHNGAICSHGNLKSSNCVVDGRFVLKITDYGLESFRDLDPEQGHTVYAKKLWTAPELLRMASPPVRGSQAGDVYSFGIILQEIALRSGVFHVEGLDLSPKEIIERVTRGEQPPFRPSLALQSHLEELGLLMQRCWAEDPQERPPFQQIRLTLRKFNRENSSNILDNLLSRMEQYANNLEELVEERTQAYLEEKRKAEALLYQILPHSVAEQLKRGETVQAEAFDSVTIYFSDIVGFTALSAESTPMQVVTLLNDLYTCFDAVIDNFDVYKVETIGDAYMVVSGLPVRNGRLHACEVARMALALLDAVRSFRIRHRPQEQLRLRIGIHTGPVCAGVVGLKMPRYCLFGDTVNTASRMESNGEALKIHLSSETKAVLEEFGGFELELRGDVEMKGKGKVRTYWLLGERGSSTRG
# [4] = qHTS for Inhibitors of Plasmodium falciparum (GB4) proliferation (AID 504315); note: nearly all actives have a fitted effect of over 50% in size; note: potency is the fitted concentration of half-maximal effect
# How it was run: as §1
# [5] = biological target: Cytochrome P450 3A4 (Homo sapiens) (UniProt P08684); assay: qHTS Assay for Activators of Cytochrome P450 3A4 (AID 885); note: nearly all actives have a fitted effect of over 65% in size
# Cytochrome P450 3A4 (Homo sapiens), sequence (P08684 whole entry, looked up): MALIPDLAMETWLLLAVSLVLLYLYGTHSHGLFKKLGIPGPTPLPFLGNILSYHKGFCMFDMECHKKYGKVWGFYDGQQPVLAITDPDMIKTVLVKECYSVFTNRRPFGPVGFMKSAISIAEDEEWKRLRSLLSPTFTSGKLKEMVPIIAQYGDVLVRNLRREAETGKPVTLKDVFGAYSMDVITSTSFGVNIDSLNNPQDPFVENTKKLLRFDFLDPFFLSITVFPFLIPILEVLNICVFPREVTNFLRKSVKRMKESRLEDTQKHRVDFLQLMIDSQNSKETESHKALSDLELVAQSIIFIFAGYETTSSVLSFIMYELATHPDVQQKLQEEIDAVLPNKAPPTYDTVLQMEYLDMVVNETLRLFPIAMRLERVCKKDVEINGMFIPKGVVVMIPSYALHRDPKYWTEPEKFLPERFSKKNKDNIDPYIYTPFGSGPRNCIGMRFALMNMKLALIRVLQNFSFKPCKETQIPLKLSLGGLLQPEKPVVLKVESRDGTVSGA
# How it was run: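 Quantitative HTS format: compounds preincubated with 20nM human CYP3A4 and Luciferin-PPXE substrate at KM, reaction started by NADPH regeneration, stopped after 60 min, luciferase luminescence read 20 min later.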
# [6] = qHTS for Inhibitors of Plasmodium falciparum (HB3) proliferation (AID 504318); note: nearly all actives have a fitted effect of over 60% in size
# How it was run: as §1
# [7] = qHTS for Inhibitors of Plasmodium falciparum (7G8) proliferation (AID 504316); note: nearly all actives have a fitted effect of over 65% in size; note: potency is the fitted concentration of half-maximal effect
# How it was run: as §1
smiles,measurement,setting,value
COc1ccc2c(c1)[C@@]1(OCCC=C[C@@H]1C)C(=O)N2CC=C(C)CCC=C(C)C,Potency,[1],inactive
same,Potency,[2],inactive
same,Potency,[3],inactive
CC(=O)OC[C@H]1O[C@@H](ON=C(C)CCC(=O)OC[C@H]2O[C@H](C#Cc3ccccc3)C=C[C@H]2Oc2ccc(C)cc2)[C@H](OC(C)=O)[C@@H](OC(C)=O)[C@H]1OC(C)=O,Potency,[1],inactive
same,Potency,[2],inactive
same,Potency,[3],inactive
CC(C)=CCCC(C)=CCN1C(=O)[C@]2(OCCC=C[C@H]2C)c2ccccc21,Potency,[1],inactive
same,Potency,[2],inactive
same,Potency,[3],inactive
COC(=O)[C@@H]1CC[C@H](C)[C@@H](c2ccc(C)cc2)N1C(=O)c1ccc(C=NO[C@@H](C)c2cn([C@H](CO)Cc3ccccc3)nn2)cc1,Potency,[4],inactive
same,Potency,[3],inactive
COc1ccc(NC(=O)N2CCc3nc(-c4ccccc4)c4c(c3C2)CO[C@@H](C)C4)cc1,Potency,[1],inactive
same,Potency,[2],inactive
same,Potency,[3],inactive
COC(=O)[C@@H]1CC[C@H](C)[C@@H](c2ccc(C)cc2)N1C(=O)c1ccc(C=NOC[C@@H](O)COCc2ccco2)cc1,Potency,[4],inactive
same,Potency,[3],inactive
COC(=O)[C@H]1O[C@@H](c2cc(OC)c(C)c(OC)c2OCc2ccccc2)[C@H](C)[C@@H]2O[C@]12C,Potency,[4],2.13 µM (active)
same,Potency,[3],inactive
CCCCCCCC1=Cc2ccc(F)cc2C(C(C(=O)OC)C(=O)OC)N1C(=O)OC (centres undefined),"activity, negative = inhibition",[1],-0.0199% [at 1.12 µM]
same,Potency,[2],inactive
same,Potency,[3],inactive
CC12C=C(C=Cc3ccc(C(F)(F)F)cc3)C(C)(C1)C(c1ccc(C(F)(F)F)cc1)CC2=O (centres undefined),Potency,[1],inactive
same,Potency,[2],inactive
same,Potency,[3],inactive
COc1ccc2c(c1)[C@@H](NC(=O)C(F)(F)F)C1CCCCC21c1ccccc1 (some centres undefined),Potency,[1],inactive
same,Potency,[2],inactive
same,Potency,[3],inactive
CC(C)=CCCC(C)=CCN1C(=O)[C@]2(O[C@H](C)CC3=CCCC32)c2c(Br)cccc21 (some centres undefined),Potency,[1],inactive
same,Potency,[2],inactive
same,Potency,[3],inactive
C=C(C(C)=O)C(O)c1ccco1 (centres undefined),Potency,[1],inactive
same,Potency,[2],inactive
same,Potency,[3],inactive
C#CCCCON=C1C[C@@H](O)[C@H](O)[C@H]2[C@@H]3C(=O)N(Cc4ccc5c(c4)OCO5)C(=O)[C@@H]3CC[C@@H]12,Potency,[4],inactive
same,Potency,[3],inactive
CCC=C1C(=O)[C@]2(C(=O)c3ccccc3)C[C@H]3CCC(CCC)(C2=O)[C@@]13OC,Potency,[1],inactive
same,Potency,[2],inactive
same,Potency,[3],inactive
COc1cc(C(CC2=C(c3ccccc3)Cc3ccccc32)NC(=O)C(F)(F)F)cc(OC)c1OC (centres undefined),Potency,[1],inactive
same,Potency,[2],inactive
same,Potency,[3],inactive
COC(=O)C1=C(C(=O)OC)[C@@H]2N(C)c3ccc(OC)cc3[C@@]23C[C@@H](C(=O)OC)N(C(=O)NC(C)(C)C)C3=N1,Potency,[4],1.9 µM (active)
same,Potency,[3],inactive
COC(=O)N[C@@H](c1ccccc1)C(C(=O)OC)C(=O)OC,Potency,[1],inactive
same,Potency,[2],inactive
same,Potency,[3],inactive
CCOC(=O)C1(C(=O)OCC)CC2=C(C=CC3=C(C=C2)CC(C(=O)OCC)(C(=O)OCC)C3)C1,Potency,[1],inactive
same,Potency,[2],inactive
same,Potency,[3],inactive
Cc1ccccc1Nc1oc(-c2ccccc2)nc1C=Cc1ccccc1,Potency,[1],inactive
same,Potency,[2],inactive
same,Potency,[3],inactive
Cc1cc2c(nc1C)CCCCN2C[C@H](C)ON=C1[C@H]2CCn3c(=O)n(-c4ccccc4)c(=O)n3[C@@H]2[C@H](O)[C@@H]2O[C@H]12,Potency,[4],inactive
same,Potency,[3],inactive
CC(C)=CCCC(C)=CCN1C(=O)[C@@]2(C[C@@H](C)C[C@@H](C)O2)c2ccccc21,Potency,[1],inactive
same,Potency,[2],inactive
same,Potency,[3],inactive
Cc1cc(C)c(-c2cc([C@H](C)ON=C[C@@H](C)[C@H](OCc3ccccc3)C(C)C)on2)c(C)c1,Potency,[1],inactive
same,Potency,[2],inactive
same,Potency,[3],inactive
CCCCCCCC1Cc2ccccc2C(C(C(=O)OC)C(=O)OC)N1C(=O)OC (centres undefined),Potency,[1],inactive
same,Potency,[2],inactive
same,Potency,[3],inactive
C[C@@H]1C=CCCO[C@]12C(=O)N(Cc1ccccc1C(F)(F)F)c1cccc(Br)c12,Potency,[1],inactive
same,Potency,[2],inactive
same,Potency,[3],inactive
Cc1ccc2[nH]c3nc(CCCn4ccnc4-c4ccccc4)nnc3c2c1,"activity change, positive = activation",[5],-50.4% [at 11.4 µM]
same,Potency,[1],inactive
same,Potency,[6],inactive
same,Potency,[2],inactive
same,Potency,[3],inactive
CCc1cc2c(nc1CC)CCN(CCC(C)=NO[C@@H](C)CN1CCCc3nc(C)c(C)cc31)C2,Potency,[4],inactive
same,Potency,[3],inactive
COc1ccc2c(c1)[C@@]1(OCCC=C[C@@H]1C)C(=O)N2Cc1ccc(F)cc1,Potency,[1],inactive
same,Potency,[2],inactive
same,Potency,[3],inactive
C[C@H]1[C@@H](C(=O)N2CCCC2)CC(=O)C(=NOCc2ccccc2)C[C@H]1c1ccccc1,Potency,[1],inactive
same,Potency,[2],inactive
same,Potency,[3],inactive
O=S(=O)(CCc1ccccc1)c1nnnn1C1CCCCC1,Potency,[4],inactive
same,Potency,[3],inactive
CCCCc1cc2c(cn1)=C(OC(=O)CCC(=O)OC)C(C)(OC(=O)CC)C(=O)C=2 (centres undefined),"activity, negative = inhibition",[1],-0.996% [at 1.12 µM]
same,Potency,[2],inactive
same,Potency,[3],inactive
C#CCN1C(=O)[C@]2(OCCC=C[C@H]2C)c2c(Br)cccc21,Potency,[4],inactive
same,Potency,[3],inactive
CC=Cc1cc2ccccc2c2c(C(=O)OC)c(C(=O)OC)c(C(=O)OC(C)(C)C)n12,Potency,[4],inactive
same,Potency,[3],inactive
CCCCCCCC1=Cc2ccccc2C(C(C(=O)OC)C(=O)OC)N1C(=O)OC (centres undefined),Potency,[1],inactive
same,Potency,[2],inactive
same,Potency,[3],inactive
CC1(C)O[C@@H](C(O)(c2cc(C(F)(F)F)cc(C(F)(F)F)c2)c2cc(C(F)(F)F)cc(C(F)(F)F)c2)[C@H](C(O)(c2cc(C(F)(F)F)cc(C(F)(F)F)c2)c2cc(C(F)(F)F)cc(C(F)(F)F)c2)O1,Potency,[4],inactive
same,Potency,[7],inactive
same,Potency,[6],inactive
same,Potency,[3],inactive
CCOC(=O)OC[C@H]1O[C@H](C#Cc2ccc(C(C)(C)C)cc2)C=C[C@H]1OC(=O)OCC,Potency,[4],1.69 µM (active)
same,Potency,[7],2.13 µM (active)
same,Potency,[3],inactive
COC(=O)N[C@@H](C=Cc1ccccc1)C(C(=O)OC)=C(C)NCc1ccccc1,Potency,[4],1.69 µM (active)
same,Potency,[3],inactive
COCCN1C(=O)NC(CCc2ccccc2)C(C(=O)OC)=C1C (centres undefined),Potency,[4],inactive
same,Potency,[7],inactive
same,Potency,[6],inactive
same,Potency,[2],inactive
same,Potency,[3],inactive
COc1ccc(COC(=O)NN=C2C[C@@H](O)[C@@H](O)[C@@H]3[C@H]4C(=O)N([C@@H](C)c5ccccc5)C(=O)[C@@H]4CC[C@H]23)cc1,Potency,[4],inactive
same,Potency,[7],inactive
same,Potency,[6],inactive
same,Potency,[3],inactive
